Test results from PubChem BioAssay (Tox21).
Inconclusive results are not listed. Some compounds were tested as several samples or in several runs, with calls that do not always agree. Active and inactive are the calls of the source. Unless noted, the call rests on the fitted dose curve.

Legend:
[1] = Nuclear factor erythroid 2-related factor 2/antioxidant responsive element (Nrf2/ARE) small molecule agonists: qHTS cell viability counter screen in human keratinocytes (AID 1919968; active means well fitted curve in the direction sought with a large enough effect in the repeat runs; an effect the other way counts as inactive or inconclusive; further: nearly all actives have a fitted effect of over 55% in size; further: potency means the concentration at half of the fitted maximal effect)
Outline: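 Cytotoxicity was multiplexed with the Nrf2/ARE luciferase assay in the same wells. Stably transfected HaCaT keratinocytes were treated with test compounds for 23 h at 37 C. Cell viability was then measured by CellTiter-Fluor fluorescence.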

[2] = Nuclear factor erythroid 2-related factor 2/antioxidant responsive element (Nrf2/ARE) small molecule agonists: luciferase reporter gene qHTS assay in human keratinocytes (AID 1919969); further: nearly all actives have a fitted effect of over 35% in size; further: potency means the concentration at half of the fitted maximal effect
[3] = biological target: KiSS-1 receptor (Homo sapiens) (UniProt Q969F8); experiment: Human kisspeptin (KISS1R) small molecule agonists, calcium flux assay in KISS1R-HEK293 cells (AID 1920064; active means well fitted curve in the direction sought with a large enough effect in the repeat runs; an effect the other way counts as inactive or inconclusive)
KiSS-1 receptor (Homo sapiens), sequence (Q969F8 whole entry, looked up): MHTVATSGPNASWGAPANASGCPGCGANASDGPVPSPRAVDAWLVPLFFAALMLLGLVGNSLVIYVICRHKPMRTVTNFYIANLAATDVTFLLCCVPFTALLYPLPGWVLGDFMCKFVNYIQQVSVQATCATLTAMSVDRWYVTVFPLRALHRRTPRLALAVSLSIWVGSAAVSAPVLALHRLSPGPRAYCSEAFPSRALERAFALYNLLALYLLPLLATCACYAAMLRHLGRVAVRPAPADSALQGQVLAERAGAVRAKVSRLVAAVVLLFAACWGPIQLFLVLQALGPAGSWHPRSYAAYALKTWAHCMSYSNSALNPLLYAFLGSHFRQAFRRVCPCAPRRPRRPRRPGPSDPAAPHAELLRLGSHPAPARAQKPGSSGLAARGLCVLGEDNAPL
Outline: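 Agonist activity is monitored as intracellular calcium rise in engineered HEK293 cells carrying human KISS1R. Cells are dye-loaded for 1 h at 37 C before compound addition, and fluorescence is recorded for 3 min.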

[4] = G protein-coupled receptor (GPCR) small molecule agonists, calcium flux assay: HEK293 wild type cell line counter screen (AID 1920065)
Outline: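 Seed cells, incubate 18 h (37 C, 5% CO2); add calcium dye, 1 h at 37 C; pin-transfer compounds, ATP control or DMSO; read fluorescence 480/540 nm each second for 3 min.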

[5] = p53 small molecule agonists, cell-based qHTS assay with human liver microsomes (AID 1963577)
Outline: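 Compounds act here after metabolic activation: human liver microsomes and NADPH, both at 0.5 mg/mL final, were co-added to p53RE-bla cells. Incubation ran 16 h at 37 C, followed by LiveBLAzer detection.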

[6] = p53 small molecule agonists, cell-based qHTS assay with rat liver microsomes (AID 1963578)
Outline: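 Read-out is beta-lactamase reporter fluorescence (LiveBLAzer, 2 h, room temperature, dark) in p53RE-bla cells treated 16 h at 37 C with compound, rat liver microsomes and NADPH, both 0.5 mg/mL final.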

[7] = p53 small molecule agonists, cell-based qHTS assay with human liver microsomes: qHTS cell viability counter screen (AID 1963579); further: nearly all actives have a fitted effect of over 45% in size
Outline: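 Cells carrying the p53 response-element beta-lactamase reporter are treated for 16 h at 37 C with test compounds in the presence of human liver microsomes and NADPH (both 0.5 mg/mL final); ATP-based CellTiter-Glo luminescence then reports viability.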

[8] = p53 small molecule agonists, cell-based qHTS assay with rat liver microsomes: qHTS cell viability counter screen (AID 1963580); further: nearly all actives have a fitted effect of over 45% in size
Outline: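 Cytotoxicity counter screen: intracellular ATP measured by CellTiter-Glo luminescence in the same wells as the beta-lactamase reporter read, on HCT-116 p53RE-bla cells exposed 16 h at 37 C to compounds with rat liver microsomes and NADPH, each 0.5 mg/mL final.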

[9] = p53 small molecule agonists, cell-based qHTS assay (AID 1963582; active means well fitted activation curve with a large enough effect in the signal ratio in the repeat runs, not every such curve was filed as active; the % refers to the signal ratio)
Outline: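 Cells carrying a p53-responsive bla reporter are treated with test compounds for 16 h at 37 C; beta-lactamase activity is then detected with LiveBLAzer B/G FRET substrate after 2 h at room temperature.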

[10] = biological target: Muscarinic acetylcholine receptor M1 (Homo sapiens) (UniProt P11229); experiment: Cholinergic receptor muscarinic 1 (CHRM1) small molecule agonists, cell-based qHTS assay (AID 1963589); further: nearly all actives have a fitted effect of over 35% in size; further: potency means the concentration at half of the fitted maximal effect
Muscarinic acetylcholine receptor M1 (Homo sapiens), sequence (P11229 whole entry, looked up): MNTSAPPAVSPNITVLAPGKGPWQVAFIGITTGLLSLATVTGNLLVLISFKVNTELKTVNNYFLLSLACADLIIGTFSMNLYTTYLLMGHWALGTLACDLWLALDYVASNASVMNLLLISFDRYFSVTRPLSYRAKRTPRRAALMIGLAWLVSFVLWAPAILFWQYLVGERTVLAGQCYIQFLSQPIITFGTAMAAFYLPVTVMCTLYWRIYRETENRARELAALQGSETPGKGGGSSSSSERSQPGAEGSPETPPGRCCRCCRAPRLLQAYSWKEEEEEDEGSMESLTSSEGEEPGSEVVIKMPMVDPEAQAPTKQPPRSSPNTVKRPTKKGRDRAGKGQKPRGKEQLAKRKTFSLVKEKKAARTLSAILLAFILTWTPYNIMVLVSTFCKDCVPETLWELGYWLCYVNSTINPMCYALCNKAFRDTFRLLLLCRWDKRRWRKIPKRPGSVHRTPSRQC
Outline: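 Cells were plated and incubated 18 h at 37 C/5% CO2, loaded with calcium dye for 1 h at 37 C, then treated with compounds in DMSO. Fluorescence was recorded kinetically at 1 sec intervals.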

[11] = cAMP Responsive Elements (CRE) small molecule agonists, cell-based qHTS assay (AID 1963590)
Outline: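 Cells carrying a CRE-driven beta-lactamase reporter (HEK 293T) are seeded, incubated overnight (18 h), and treated with test compounds for 3 h at 37 C; reporter activity is then detected with a FRET substrate after 2 h at room temperature.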

[12] = cAMP Responsive Elements (CRE) small molecule antagonists, cell-based qHTS assay (AID 1963591; active means well fitted inhibition curve with a large enough effect in the signal ratio in the repeat runs, not every such curve was filed as active; the % refers to the signal ratio)
Outline: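 Cells (CRE-bla HEK 293T, DMEM with 10% dialyzed FBS and 25 mM HEPES) are seeded and incubated 18 h. Compounds are added with NKH477 agonist at 0.25 uM final for 3 h, then FRET substrate for 2 h.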

[13] = biological target: Beta-2 adrenergic receptor (Homo sapiens) (UniProt P07550); experiment: Adrenergic beta2 receptor (ADRB2) small molecule antagonists, cell-based qHTS assay (AID 1963592); further: series mostly up to about 92 µM; nearly all actives have a fitted effect of over 50% in size
Beta-2 adrenergic receptor (Homo sapiens), sequence (P07550 whole entry, looked up): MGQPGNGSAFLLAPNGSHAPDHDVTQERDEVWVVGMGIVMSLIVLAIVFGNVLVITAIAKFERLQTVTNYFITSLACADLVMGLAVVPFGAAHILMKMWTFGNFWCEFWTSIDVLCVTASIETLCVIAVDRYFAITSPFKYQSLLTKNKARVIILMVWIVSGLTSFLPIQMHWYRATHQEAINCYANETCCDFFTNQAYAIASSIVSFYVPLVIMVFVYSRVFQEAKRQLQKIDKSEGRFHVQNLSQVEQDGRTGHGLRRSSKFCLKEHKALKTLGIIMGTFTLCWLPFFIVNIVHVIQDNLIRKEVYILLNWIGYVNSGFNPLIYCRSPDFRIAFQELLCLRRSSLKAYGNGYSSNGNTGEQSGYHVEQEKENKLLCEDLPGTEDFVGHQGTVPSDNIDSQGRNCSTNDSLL
Outline: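 Assay format: CHO-ADRB2 cells, 18-20hr seeding at 37C/5% CO2, then compound plus 1nM isoproterenol agonist mix for 0.5hr RT. Homogeneous time-resolved fluorescence cAMP detection after 1hr, expressed as 665/615 nm ratio.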

[14] = biological target: Beta-2 adrenergic receptor (Homo sapiens) (UniProt P07550); experiment: Adrenergic beta2 receptor (ADRB2) small molecule agonists, cell-based qHTS assay (AID 1963593);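 further: CHO cells stably overexpressing human ADRB2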
Outline: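 CHO cells stably over-expressing ADRB2 were plated overnight at 37C, then dosed with compounds plus a stimulation mix containing 100uM IBMX and 25uM Ro-20-1724 for 0.5hr at room temperature. cAMP was measured by HTRF competition, 1hr.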

[15] = biological target: D(2) dopamine receptor (Homo sapiens) (UniProt P14416); experiment: Dopamine D2 receptor (DRD2) small molecule agonists, cell-based qHTS assay (AID 1963594); further: nearly all actives have a fitted effect of over 35% in size
D(2) dopamine receptor (Homo sapiens), sequence (P14416 whole entry, looked up): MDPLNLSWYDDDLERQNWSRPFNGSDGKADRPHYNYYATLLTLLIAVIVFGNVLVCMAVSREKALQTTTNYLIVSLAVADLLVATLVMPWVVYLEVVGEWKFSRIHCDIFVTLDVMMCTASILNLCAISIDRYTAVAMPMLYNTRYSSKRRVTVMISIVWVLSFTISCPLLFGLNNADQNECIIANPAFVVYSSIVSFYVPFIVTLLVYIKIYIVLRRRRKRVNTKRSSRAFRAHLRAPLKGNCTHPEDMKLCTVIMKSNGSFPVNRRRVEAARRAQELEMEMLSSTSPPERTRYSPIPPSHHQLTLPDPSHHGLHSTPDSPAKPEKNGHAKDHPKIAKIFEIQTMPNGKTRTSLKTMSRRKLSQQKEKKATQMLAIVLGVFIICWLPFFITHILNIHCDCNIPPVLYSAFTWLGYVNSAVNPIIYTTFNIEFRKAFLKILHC
Outline: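 HEK293 cells stably expressing human DRD2, pre-treated with PDE inhibitor Ro20-1724 (0.1 mM final) and compound 10 min at room temperature, then stimulated with NKH477 (200nM […]) for 30 min. cAMP read by HTRF (665/620 nm).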

[16] = biological target: D(2) dopamine receptor (Homo sapiens) (UniProt P14416); experiment: Dopamine D2 receptor (DRD2) small molecule antagonists, cell-based qHTS assay (AID 1963595; active means well fitted inhibition curve with a large enough effect in the signal ratio in the repeat runs, with a control signal flat; the % refers to the signal ratio)
Outline: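 In this cell-based antagonist screen, compounds act for 10 min at room temperature before a 30 min challenge with 12 nM quinpirole and 200 nM NKH477. cAMP is quantified by HTRF competition in DRD2-HEK293 cells containing 0.1 mM Ro20-1724.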

[17] = p53 small molecule agonists, cell-based qHTS assay: qHTS cell viability counter screen (AID 1963581); further: nearly all actives have a fitted effect of over 45% in size
Outline: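 Viability was counter-screened in parallel with the p53 agonist reporter by measuring intracellular ATP luminescence in the same HCT-116 p53RE-bla wells after 16 h compound treatment at 37 C.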

[18] = biological target: 5-hydroxytryptamine receptor 2A (Homo sapiens) (UniProt P28223); experiment: 5-hydroxytryptamine receptor 2A (HTR2A) small molecule agonists, cell-based qHTS assay (AID 1963587); further: nearly all actives have a fitted effect of over 30% in size; further: potency means the concentration at half of the fitted maximal effect
5-hydroxytryptamine receptor 2A (Homo sapiens), sequence (P28223 whole entry, looked up): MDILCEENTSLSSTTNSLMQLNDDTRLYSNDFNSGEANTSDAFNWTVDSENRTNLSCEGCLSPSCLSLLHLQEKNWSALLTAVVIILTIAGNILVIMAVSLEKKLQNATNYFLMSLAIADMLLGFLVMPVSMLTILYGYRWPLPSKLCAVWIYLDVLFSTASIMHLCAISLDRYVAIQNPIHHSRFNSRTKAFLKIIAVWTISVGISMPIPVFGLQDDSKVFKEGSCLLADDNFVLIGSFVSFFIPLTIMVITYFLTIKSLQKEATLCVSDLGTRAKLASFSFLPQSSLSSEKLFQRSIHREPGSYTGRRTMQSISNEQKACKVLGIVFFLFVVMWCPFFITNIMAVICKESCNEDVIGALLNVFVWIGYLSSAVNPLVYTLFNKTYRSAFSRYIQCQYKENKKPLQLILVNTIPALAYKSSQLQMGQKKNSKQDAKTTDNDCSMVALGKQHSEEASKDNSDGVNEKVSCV
Outline: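 CHO cells stably expressing human HTR2A, plated 18 h, loaded with calcium dye 1 h at 37 C. Agonist mode: compounds added and intracellular calcium fluorescence recorded kinetically for 2 min at 1 sec intervals.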

[19] = biological target: Muscarinic acetylcholine receptor M1 (Homo sapiens) (UniProt P11229); experiment: Cholinergic receptor muscarinic 1 (CHRM1) small molecule antagonists, cell-based qHTS assay (AID 1963588); further: nearly all actives have a fitted effect of over 40% in size
Outline: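 Compounds were tested at 15 concentrations in three independent runs. Dye-loaded CHRM1-CHO cells were exposed 5 min at room temperature before stimulation by acetylcholine added at 50nM. Intracellular calcium was read kinetically on FDSS for 3 min.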

[20] = biological target: 5-hydroxytryptamine receptor 2A (Homo sapiens) (UniProt P28223); experiment: 5-hydroxytryptamine receptor 2A (HTR2A) small molecule antagonists, cell-based qHTS assay (AID 1963586); further: nearly all actives have a fitted effect of over 45% in size
Outline: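 CHO cells stably expressing human HTR2A were plated for 18 h at 37 C, then loaded with calcium dye for 1 h. Compounds were preincubated 5 min at room temperature before DOI (4 nM solution) was added. Kinetic fluorescence was read for 3 min.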

Measured: Potency

CC(C)CCOCCC(C)C
not listed: [17] | [18] | [19] | [20]
inactive: all other assays above

Nc1ccc(Oc2ccc(Cl)cc2)cc1
not listed: [14] | [20]
inactive: all other assays above

CCCCCCCC(=O)N(C)C
not listed: [10]
inactive: all other assays above

c1ccc2sc(SSN3CCOCC3)nc2c1
active: [1] 30.6 µM | [2] 24.3 µM
not listed: [5] | [6] | [8] | [9] | [18] | [20]
inactive: all other assays above

Cc1c(I)c(=O)n(-c2ccccc2)n1C
active: [10] 0.0379 µM
not listed: [9] | [15]
inactive: all other assays above

CC(C)(C)OC(=O)c1cccc(N)c1
not listed: [5] | [6] | [14] | [17]
inactive: all other assays above

C[C@]12CC[C@H]3[C@@H](CCC4=CC(=O)CC[C@@]43C)[C@@H]1CC[C@@H]2C(=O)CO
not listed: [7] | [11] | [12]
inactive: all other assays above

CC(C#N)(CCC(=O)O)N=NC(C)(C#N)CCC(=O)O (stereo not given)
not listed: [11] | [16]
inactive: all other assays above

CCCCC(CC)COC(=O)CCCCCCCC(=O)OCC(CC)CCCC (stereo not given)
9.77 µM (active) and inactive: [18]
54.5 µM (active) and inactive: [1]
15.4 µM (active) and inactive: [2]
not listed: [10] | [13] | [15] | [19] | [20]
inactive: all other assays above

FC(F)(F)c1ccccc1Cl
not listed: [4]
inactive: all other assays above

OC/C=C/CO
not listed: [5] | [7]
inactive: all other assays above

CC1=NN(c2ccc(S(=O)(=O)O)cc2)C(=O)C1
not listed: [18]
inactive: all other assays above

COC(=O)CCCCC(=O)O
not listed: [8]
inactive: all other assays above

CCCCCCCCCCCCCCCC
not listed: [9]
inactive: all other assays above
